# Laboratory results as given in the supplement of paper PMC8728848.
# The entries come from a sample that favours the strongest signals as a whole.
# B1: CBM40 CPF071 (Clostridium perfringens) (protein)
# chain: MAHHHHHHVGTGSNDDDDKSPDPMLSSLGEYKDINLESSNASNITYDLEKYKNLDEGTIVVRFNSKDSKIQSLLGISNSKTKNGYFNFYVTNSRVGFELRNQKNEGNTQNGTENLVHMYKDVALNDGDNTVALKIEKNKGYKLFLNGKMIKEVKDTNTKFLNNIENLDSAFIGKTNRYGQSNEYNFKGNIGFMNIYNEPLGDDYLLSKTGETK
# Tests used:
# Assay in all cases: glycan array binding signal (z-score within array); higher = stronger binding
# Settings in all cases: glycan notation: IUPAC condensed, linker removed
# Fuc(a1-2)Gal(b1-3)GlcNAc = molecular target: Fuc(a1-2)Gal(b1-3)GlcNAc
# Procedure, shortened: (§1)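 Negative Z-scores can be read as non-binding. The Z-score is calculated within each array and then averaged across arrays of one protein sequence at different concentrations or buffers and across linkers. Arrays, 3228 in all, were curated from the Consortium for Functional Glycomics database and kept only where the protein sequence was available.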
# Fuc(a1-2)Gal(b1-4)Glc = molecular target: Fuc(a1-2)Gal(b1-4)Glc
# Procedure, shortened: as §1
# Fuc(a1-2)Gal(b1-4)GlcNAc = molecular target: Fuc(a1-2)Gal(b1-4)GlcNAc
# Procedure, shortened: as §1
# [1] = molecular target: Fuc(a1-2)Gal(b1-4)GlcNAc(b1-2)Man(a1-3)[Fuc(a1-2)Gal(b1-4)GlcNAc(b1-2)Man(a1-6)]Man(b1-4)GlcNAc(b1-4)GlcNAc
# Procedure, shortened: as §1
# [2] = molecular target: Fuc(a1-2)Gal(b1-4)GlcNAc(b1-3)Gal(b1-4)GlcNAc
# Procedure, shortened: as §1
# [3] = molecular target: Fuc(a1-2)Gal(b1-4)GlcNAc(b1-3)[Fuc(a1-3)[Gal(b1-4)]GlcNAc(b1-6)]Gal(b1-4)Glc
# Procedure, shortened: as §1
# [4] = molecular target: Fuc(a1-2)Gal(b1-4)[Fuc(a1-3)]GlcNAc
# Procedure, shortened: as §1
# [5] = molecular target: Fuc(a1-2)Gal(b1-4)[Fuc(a1-3)]GlcNAc(b1-3)Gal(b1-4)[Fuc(a1-3)]GlcNAc(b1-3)Gal(b1-4)[Fuc(a1-3)]GlcNAc
# Procedure, shortened: as §1
# [6] = molecular target: Fuc(a1-2)[Gal(a1-3)]Gal(b1-4)[Fuc(a1-3)]Glc
# Procedure, shortened: as §1
# [7] = molecular target: Fuc(a1-2)[Gal(a1-3)]Gal(b1-4)[Fuc(a1-3)]GlcNAc
# Procedure, shortened: as §1
# [8] = molecular target: Fuc(a1-2)[GalNAc(a1-3)]Gal(b1-3)GlcNAc(b1-6)GalNAc
# Procedure, shortened: as §1
# [9] = molecular target: Fuc(a1-2)[GalNAc(a1-3)]Gal(b1-4)GlcNAc
# Procedure, shortened: as §1
# [10] = molecular target: Fuc(a1-2)[GalNAc(a1-3)]Gal(b1-4)GlcNAc(b1-2)Man(a1-3)[Fuc(a1-2)[GalNAc(a1-3)]Gal(b1-4)GlcNAc(b1-2)Man(a1-6)]Man(b1-4)GlcNAc(b1-4)GlcNAc
# Procedure, shortened: as §1
# [11] = molecular target: Fuc(a1-3)[Gal(b1-4)]GlcNAc(b1-2)Man(a1-3)[Fuc(a1-3)[Gal(b1-4)]GlcNAc(b1-2)Man(a1-6)]Man(b1-4)GlcNAc(b1-4)[Fuc(a1-6)]GlcNAc
# Procedure, shortened: as §1
# [12] = molecular target: Gal(a1-3)Gal(b1-3)GlcNAc(b1-2)Man
# Procedure, shortened: as §1
# [13] = molecular target: Gal(b1-3)GlcNAc(a1-3)Gal(b1-4)GlcNAc
# Procedure, shortened: as §1
# Gal(b1-3)GlcNAc(b1-2)Man = molecular target: Gal(b1-3)GlcNAc(b1-2)Man
# Procedure, shortened: as §1
# [14] = molecular target: Gal(b1-3)[Neu5Ac(a2-6)]GlcNAc(b1-4)Gal(b1-4)Glc
# Procedure, shortened: as §1
# [15] = molecular target: Gal(b1-4)GlcNAc(b1-3)GalNAc
# Procedure, shortened: as §1
# Gal3S6S(b1-4)GlcNAc = molecular target: Gal3S6S(b1-4)GlcNAc
# Procedure, shortened: as §1
# Gal6S(b1-3)GlcNAc = molecular target: Gal6S(b1-3)GlcNAc
# Procedure, shortened: as §1
# Gal6S(b1-4)Glc = molecular target: Gal6S(b1-4)Glc
# Procedure, shortened: as §1
# GalNAc(b1-3)GalNAc = molecular target: GalNAc(b1-3)GalNAc
# Procedure, shortened: as §1
# Glc(b1-4)Glc = molecular target: Glc(b1-4)Glc
# Procedure, shortened: as §1
# GlcA(b1-3)GlcNAc = molecular target: GlcA(b1-3)GlcNAc
# Procedure, shortened: as §1
# [16] = molecular target: GlcNAc(a1-4)Gal(b1-3)GlcNAc
# Procedure, shortened: as §1
# [17] = molecular target: GlcNAc(b1-3)Gal(b1-4)GlcNAc(b1-3)Gal(b1-4)GlcNAc(b1-2)Man(a1-3)[GlcNAc(b1-3)Gal(b1-4)GlcNAc(b1-3)Gal(b1-4)GlcNAc(b1-2)Man(a1-6)]Man(b1-4)GlcNAc(b1-4)[Fuc(a1-6)]GlcNAc
# Procedure, shortened: as §1
# [18] = molecular target: GlcNAc(b1-3)Gal(b1-4)GlcNAc(b1-3)Gal(b1-4)GlcNAc(b1-3)Gal(b1-4)GlcNAc(b1-3)Gal(b1-4)GlcNAc(b1-2)Man(a1-3)[GlcNAc(b1-3)Gal(b1-4)GlcNAc(b1-3)Gal(b1-4)GlcNAc(b1-3)Gal(b1-4)GlcNAc(b1-3)Gal(b1-4)GlcNAc(b1-2)Man(a1-6)]Man(b1-4)GlcNAc(b1-4)[Fuc(a1-6)]GlcNAc
# Procedure, shortened: as §1
# Kdn(a2-3)Gal(b1-3)GlcNAc = molecular target: Kdn(a2-3)Gal(b1-3)GlcNAc
# Procedure, shortened: as §1
# [19] = molecular target: Neu5Ac(a2-3)Gal(b1-3)GalNAc
# Procedure, shortened: as §1
# [20] = molecular target: Neu5Ac(a2-3)Gal(b1-3)GalNAc(b1-4)[Neu5Ac(a2-8)Neu5Ac(a2-3)]Gal(b1-4)Glc
# Procedure, shortened: as §1
# [21] = molecular target: Neu5Ac(a2-3)Gal(b1-3)GlcNAc
# Procedure, shortened: as §1
# [22] = molecular target: Neu5Ac(a2-3)Gal(b1-3)GlcNAc(b1-2)[Neu5Ac(a2-3)Gal(b1-3)GlcNAc(b1-4)]Man(a1-6)[Neu5Ac(a2-3)Gal(b1-3)GlcNAc(b1-2)Man(a1-3)]Man(b1-4)GlcNAc(b1-4)GlcNAc
# Procedure, shortened: as §1
# [23] = molecular target: Neu5Ac(a2-3)Gal(b1-3)GlcNAc(b1-3)Gal(b1-4)GlcNAc
# Procedure, shortened: as §1
# [24] = molecular target: Neu5Ac(a2-3)Gal(b1-3)[Fuc(a1-4)]GlcNAc
# Procedure, shortened: as §1
# [25] = molecular target: Neu5Ac(a2-3)Gal(b1-3)[Fuc(a1-4)]GlcNAc(b1-3)Gal(b1-3)[Fuc(a1-4)]GlcNAc
# Procedure, shortened: as §1
# [26] = molecular target: Neu5Ac(a2-3)Gal(b1-3)[Fuc(a1-4)]GlcNAc(b1-3)Gal(b1-4)[Fuc(a1-3)]GlcNAc
# Procedure, shortened: as §1
# [27] = molecular target: Neu5Ac(a2-3)Gal(b1-3)]Neu5Ac(a2-3)Gal(b1-4)]GlcNAc
# Procedure, shortened: as §1
# [28] = molecular target: Neu5Ac(a2-3)Gal(b1-4)GlcNAc(b1-2)Man(a1-3)[Neu5Ac(a2-3)Gal(b1-4)GlcNAc(b1-2)Man(a1-6)]Man(b1-4)GlcNAc(b1-4)GlcNAc
# Procedure, shortened: as §1
# [29] = molecular target: Neu5Ac(a2-3)Gal(b1-4)GlcNAc(b1-3)Gal(b1-4)GlcNAc
# Procedure, shortened: as §1
# [30] = molecular target: Neu5Ac(a2-3)Gal(b1-4)GlcNAc6S
# Procedure, shortened: as §1
# [31] = molecular target: Neu5Ac(a2-3)Gal(b1-4)[Fuc(a1-3)]GlcNAc(b1-3)Gal
# Procedure, shortened: as §1
# [32] = molecular target: Neu5Ac(a2-3)Gal6S(b1-4)GlcNAc
# Procedure, shortened: as §1
# [33] = molecular target: Neu5Ac(a2-3)Gal6S(b1-4)[Fuc(a1-3)]GlcNAc
# Procedure, shortened: as §1
# [34] = molecular target: Neu5Ac(a2-3)GalNAc(b1-4)GlcNAc
# Procedure, shortened: as §1
# [35] = molecular target: Neu5Ac(a2-6)Gal(b1-4)GlcNAc(b1-3)Gal(b1-4)GlcNAc(b1-6)[Gal(b1-3)]GalNAc
# Procedure, shortened: as §1
# [36] = molecular target: Neu5Ac(a2-6)Gal(b1-4)GlcNAc(b1-6)[Gal(b1-3)GlcNAc(b1-3)]Gal(b1-4)Glc
# Procedure, shortened: as §1
# Neu5Ac(a2-8)Neu5Ac = molecular target: Neu5Ac(a2-8)Neu5Ac
# Procedure, shortened: as §1
# [37] = molecular target: Neu5Ac(a2-8)Neu5Ac(a2-3)Gal(b1-3)GalNAc(b1-4)[Neu5Ac(a2-3)]Gal(b1-4)Glc
# Procedure, shortened: as §1
# [38] = molecular target: Neu5Ac(a2-8)Neu5Ac(a2-8)Neu5Ac
# Procedure, shortened: as §1
# [39] = molecular target: Neu5Ac(a2-8)Neu5Ac(a2-8)Neu5Ac(a2-8)Neu5Ac(a2-3)[GalNAc(b1-4)]Gal(b1-4)Glc
# Procedure, shortened: as §1
# [40] = molecular target: Neu5Gc(a2-3)Gal(b1-4)GlcNAc(b1-3)Gal(b1-4)GlcNAc(b1-2)Man(a1-3)[Neu5Gc(a2-3)Gal(b1-4)GlcNAc(b1-3)Gal(b1-4)GlcNAc(b1-2)Man(a1-6)]Man(b1-4)GlcNAc(b1-4)GlcNAc
# Procedure, shortened: as §1
# [41] = molecular target: Neu5Gc(a2-6)Gal(b1-4)GlcNAc
# Procedure, shortened: as §1
binder,measurement,setting,value
B1,glycan array binding signal (z-score),Fuc(a1-2)Gal(b1-3)GlcNAc,-0.384
same,glycan array binding signal (z-score),Fuc(a1-2)Gal(b1-4)Glc,-0.55
same,glycan array binding signal (z-score),Fuc(a1-2)Gal(b1-4)GlcNAc,-0.027
same,glycan array binding signal (z-score),[1],-0.22
same,glycan array binding signal (z-score),[2],0.231
same,glycan array binding signal (z-score),[3],2.74
same,glycan array binding signal (z-score),[4],0.074
same,glycan array binding signal (z-score),[5],0.635
same,glycan array binding signal (z-score),[6],-0.299
same,glycan array binding signal (z-score),[7],-0.541
same,glycan array binding signal (z-score),[8],0.171
same,glycan array binding signal (z-score),[9],-0.116
same,glycan array binding signal (z-score),[10],-0.216
same,glycan array binding signal (z-score),[11],-0.443
same,glycan array binding signal (z-score),[12],0.599
same,glycan array binding signal (z-score),[13],-0.517
same,glycan array binding signal (z-score),Gal(b1-3)GlcNAc(b1-2)Man,-0.631
same,glycan array binding signal (z-score),[14],-0.087
same,glycan array binding signal (z-score),[15],-0.419
same,glycan array binding signal (z-score),Gal3S6S(b1-4)GlcNAc,-0.144
same,glycan array binding signal (z-score),Gal6S(b1-3)GlcNAc,-0.48
same,glycan array binding signal (z-score),Gal6S(b1-4)Glc,-0.246
same,glycan array binding signal (z-score),GalNAc(b1-3)GalNAc,0.09
same,glycan array binding signal (z-score),Glc(b1-4)Glc,2.37
same,glycan array binding signal (z-score),GlcA(b1-3)GlcNAc,0.262
same,glycan array binding signal (z-score),[16],-0.341
same,glycan array binding signal (z-score),[17],-0.411
same,glycan array binding signal (z-score),[18],-0.108
same,glycan array binding signal (z-score),Kdn(a2-3)Gal(b1-3)GlcNAc,-0.464
same,glycan array binding signal (z-score),[19],-0.019
same,glycan array binding signal (z-score),[20],-0.469
same,glycan array binding signal (z-score),[21],0.994
same,glycan array binding signal (z-score),[22],2.77
same,glycan array binding signal (z-score),[23],-0.328
same,glycan array binding signal (z-score),[24],2.38
same,glycan array binding signal (z-score),[25],0.256
same,glycan array binding signal (z-score),[26],1.09
same,glycan array binding signal (z-score),[27],10.7
same,glycan array binding signal (z-score),[28],-0.305
same,glycan array binding signal (z-score),[29],1.96
same,glycan array binding signal (z-score),[30],5.07
same,glycan array binding signal (z-score),[31],1.97
same,glycan array binding signal (z-score),[32],16.3
same,glycan array binding signal (z-score),[33],5.09
same,glycan array binding signal (z-score),[34],0.216
same,glycan array binding signal (z-score),[35],0.025
same,glycan array binding signal (z-score),[36],-0.069
same,glycan array binding signal (z-score),Neu5Ac(a2-8)Neu5Ac,0.538
same,glycan array binding signal (z-score),[37],-0.205
same,glycan array binding signal (z-score),[38],-0.128
same,glycan array binding signal (z-score),[39],-0.358
same,glycan array binding signal (z-score),[40],2.46
same,glycan array binding signal (z-score),[41],-0.336
